Shown is part of a subset that was picked to be rich in hits.
Pf Dd2 inh – blocks in vitro growth of P. falciparum Dd2 | P. falciparum Dd2 growth, SYBR Green, 72 h | Potency, µM (series often up to 28.9 µM), usual class: inhibitors | 120,000 compounds, 4.3% hits; active = well fitted inhibition curve with a large enough effect; note: nearly all actives have a fitted effect of over 65% in size
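Infected erythrocytes (Dd2, 0.3% parasitemia, 2.5% hematocrit final) are added to compound in RPMI-1640/Albumax II medium, grown 72 h at 37C in low oxygen, then lysed with saponin/Triton-X containing SYBR Green and read by fluorescence.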
Each line names hits and unclear results; the compound was inactive in the other large screens.

COc1cccc(Nc2ncc(-c3cccc(N(C)C)c3)c3c2OCC3)c1	none
CC(C)CCNC(=O)Cn1nc(N2CCN(c3ccccc3)CC2)ccc1=O	none
CN1CCC(C(=O)N2Cc3ccccc3OC3(CCN(C(=O)N(C)C)CC3)C2)CC1	none
Cc1cnc(CC2CCN(C(=O)C3CC3)C2)n1CC1CC1 (stereo unspecified)	none
COCC(=O)N(C1CCOCC1)C1CCN(C(=O)c2ccsc2)CC1	none
COC[C@@H]1CN(C(=O)c2ccc(OC)nc2)C[C@H]1c1nc(C2CC2)no1	none
Cc1noc(C)c1C(=O)N1CCC2(CC1)c1[nH]c3ccccc3c1CCN2C	none
COCCN1CCC(N2CCN(C(=O)c3ccsc3)CC2)C1=O (stereo unspecified)	none
CNC(=O)[C@H]1C[C@H](Oc2cccnc2)CN1C(=O)NCc1ccccc1	none
CC(=O)c1ccc(NC(=O)OC[C@H]2C[C@@H]3CCN2C[C@@H]3c2cc(-c3cccs3)nn2C)cc1	none
Cn1ccc(NC(=O)CC[C@H]2NC(=O)c3ccccc3NC2=O)n1	none
O=C(c1ccc2c(c1)OCO2)N1CCCC2(CC(c3cccc(C(F)(F)F)c3)=NO2)C1 (stereo unspecified)	none
COc1cccc([C@@H]2CCN(Cc3ccc(NC(C)=O)cc3)C[C@H]2O)c1	none
CC(C)NC(=O)CCC[C@@H]1[C@H]2CCCN3CCC[C@@H](CN1Cc1ccccc1)[C@@H]23	none
COc1ccc(-c2nnc([C@H]3CCN(Cc4cccc(C#N)c4)C3)o2)cc1	Pf Dd2 inh 14.1µM
CNc1nccc(N2CCC(CC(=O)NCc3nc4ccccc4n3C)CC2)n1	none
Cc1ccsc1C(=O)N1CCC(n2cnnc2C2CC2)CC1	none
CCO[C@H]1CN(Cc2ccc(OC)c(OCc3cccc(F)c3)c2)C[C@@H]1O	Pf Dd2 inh 13µM
O=C(NCc1cccs1)C1CN(Cc2ccccc2)C(=O)N1 (stereo unspecified)	none
FC(F)(F)c1ccc(CN2CC[C@H](c3nnc(-c4ccccc4)o3)C2)cc1	none
CCOc1ccc(C(=O)Nc2ccc3c(c2)OCCO3)cc1Br	none
Cn1c([C@H]2CCN(Cc3ccc(Cl)cc3)C2)nc2ccccc21	none
Cc1ccc(C)c(CN2C(=O)NC3(CCN(C(=O)c4ccncc4)CC3)C2=O)c1	none
Cc1cccc(CN2CCCOCCNC(=O)[C@@H]3CCCC[C@@H]32)c1	none
Cn1cncc1-c1nnc([C@H]2CCN(Cc3cccc(C#N)c3)C2)o1	none
Cc1c(CCNC(=O)Cc2ccc(F)cc2)sc2nc(-c3ccc(F)cc3)nn12	none
COc1cccc(C(=O)NCC2CCCN(Cc3ccccn3)C2)c1OC (stereo unspecified)	none
Cc1cc(=O)n(CC(=O)Nc2ccc3c(c2)OCCO3)c(-c2ccc(Cl)cc2)n1	none
Cc1c(CCNC(=O)c2ccc(C(C)(C)C)cc2)sc2nc(-c3ccc(F)cc3)nn12	Pf Dd2 inh 11µM
CCN(CC)Cc1nc(C2(O)CCN(C3COC3)CC2)cs1	none
COc1ccc2c(c1)C1(CCN(C(=O)NC3CCCCC3)C1)C(=O)N2C (stereo unspecified)	none
COc1ccc(CCC(=O)Nc2cccc(-c3nnc4n3CCCC4)c2)cc1	Pf Dd2 inh 7.9µM
COCCC1(NS(C)(=O)=O)CCN(S(=O)(=O)c2ccc3c(c2)CCC3)CC1	none
Cc1ccccc1CNC(=O)CN1CCC2(CC1)NC(=O)CC2C(=O)O (stereo unspecified)	none
COc1ccccc1-c1cc([C@H]2CN3CC[C@H]2C[C@@H]3COC(=O)Nc2cccc(C(C)=O)c2)nc(C)n1	none
COc1cc(NC(=O)CSc2ncccc2C(=O)OC(C)C)cc(OC)c1	none
CN(CC(=O)N1CCC2(CC1)CN(CC(=O)O)C(=O)O2)Cc1cccnc1	none
COc1ccc(F)c(CN2CCC(CCC(=O)N3CCN(c4ccccc4)CC3)CC2)c1	none
CCOc1ccc(CN2CCC(CO)(Cc3ccccc3Cl)CC2)cc1	none
CCOC(=O)C1(Cc2ccccc2C(F)(F)F)CCN(C(=O)c2ccc[n+]([O-])c2)CC1	none
COc1ccc(-c2nc3c(C)cccc3cc2CN2CC[C@@H](O)C2)cc1	none
O=[S+]1([O-])NCC2(CCN(CC3CC3)C2)Nc2ccccc21 (stereo unspecified)	none
Cc1noc([C@H]2CCN(Cc3cc(F)ccc3F)C[C@H]2NC(=O)C2CC2)n1	none
COc1ccccc1C(=O)N1CCC2(CC1)c1nccn1-c1ccccc1CN2CC(C)C	Pf Dd2 inh 0.891µM
Cc1cc(C)c(Cn2c(C(O)c3ccccc3)nc3ccccc32)c(C)c1 (stereo unspecified)	Pf Dd2 inh 3.16µM
CCN(CC)C(=O)C(NC(=O)c1ccc(F)cc1)C1CCN(C(=O)c2ccccc2F)CC1 (stereo unspecified)	none
COc1ccc2[nH]cc(CCN=C(NC(=O)c3ccccc3C)Nc3nc(C)cc(C)n3)c2c1	Pf Dd2 inh 8.9µM
O=C(NCCCc1ccccc1F)[C@@]12CNC[C@@H]1CN(Cc1ccccc1)C2	Pf Dd2 inh 7.94µM
O=C(C1CCC1)N1CC2CC(C1)[C@H]1CCCC(=O)N1C2 (stereo partly specified)	none
CCC(CC)c1cc([C@H]2CN3CC[C@H]2C[C@@H]3CNC(C)=O)nc(-c2ccncc2)n1	Pf Dd2 inh 2µM
Cc1ccc(NC(=O)c2ccc(CN3C(=O)NC4(CCOCC4)C3=O)cc2)cc1	none
O=C(Nc1ccccc1F)N1CC2CCC(C1)N2Cc1ccc(-c2ccsc2)cc1	none
Cc1cc(C)c(CNC(=O)c2nc(-c3ccccc3C#N)cc3c2ccn3C(C)C)c(=O)[nH]1	none
COCCOc1ccc2c(n1)CCNC2	none
COc1ccc(C(=O)N2CCOCC3(CN(Cc4ccccc4)C3)C2)c(OC)n1	Pf Dd2 inh 0.89µM
Cc1c(CN2CCCC(CNC(=O)c3cccc4ccccc34)C2)[nH]c2ccccc12 (stereo unspecified)	Pf Dd2 inh 11µM
COc1ccc2[nH]c3c(c2c1)CCN(C)C31CCN(C(=O)c2cc(C)nn2C)CC1	none
COCCN1Cc2[nH]nc(-c3cc(OC)ccc3OC)c2CC1=O	none
COc1ccc(NC(=O)CSc2cc(-c3ccccc3)nc(C)n2)cc1	none
O=C(NCCCN1CCN(c2ccccc2)CC1)c1ccc2nc(CCc3ccccc3)oc2c1	Pf Dd2 inh 7.9µM
CCNC(=O)NC[C@H]1C[C@@H]2CCN1C[C@@H]2c1cc(-c2ccccc2)nc(C)n1	none
O=C(C1CCCC1)N1CCCCCC1CN1CCOCC1 (stereo unspecified)	none
Cc1ccc(C)c(NC(=O)N2C[C@H](c3nc(-c4ccncc4)no3)[C@@H](C)C2)c1	none
COCc1nc(CCNC(=O)C2CC(=O)N(c3ccc(F)c(Cl)c3)C2)no1 (stereo unspecified)	none
Cc1cc(C)c(CNC(=O)c2nc(-c3ccnn3C)cc3c2ccn3C(C)C)c(=O)[nH]1	Pf Dd2 inh 7.1µM
CCn1cc(S(=O)(=O)N2CC(Oc3cccc(-c4nc(C)no4)c3)C2)cn1	none
Cc1c(Cl)cccc1NC(=O)Cn1cccc1-c1nc(-c2ccc3c(c2)OCO3)no1	none
c1ccc(-c2[nH]ncc2CN2CCCC(N3CCN(c4ccccc4)CC3)C2)cc1 (stereo unspecified)	none
Cn1cc(-c2ccccc2F)c2nc(COc3ccc(C(=O)O)cc3)cn2c1=O	none
O=C(O)C1=NOC2CN(C(=O)c3cccc(Cl)c3)CC12 (stereo unspecified)	none
Cc1noc(C)c1CNCC1(COc2cccnc2)C[C@@H](O)[C@@H](O)C1 (stereo partly specified)	none
